In ChEMBL document CHEMBL3988442, “University of Dundee, Small-Polar-MMV Screening Library” (2021):
For some of these results: Measured potencies and affinities stand elsewhere.

Legend:
Set-up in all cases: scale not given: direction of the effect not stated beside the values
[1] = biological target: Protein translocase subunit SecA (Escherichia coli (strain K12)) (UniProt P10408); assay: Assay to Identify E. coli SecA ATPase Inhibitors; format: functional; details: 30 µM
[2] = biological target: T1, Ubiquitin-activating enzyme e1, putative (Leishmania donovani (strain BPK282A1)) (UniProt E9BSI1); assay: Leishmania donovani Ubiquitin Activating Enzyme (LdE1); format: functional; details: 30 µM
T1 sequence (whole entry): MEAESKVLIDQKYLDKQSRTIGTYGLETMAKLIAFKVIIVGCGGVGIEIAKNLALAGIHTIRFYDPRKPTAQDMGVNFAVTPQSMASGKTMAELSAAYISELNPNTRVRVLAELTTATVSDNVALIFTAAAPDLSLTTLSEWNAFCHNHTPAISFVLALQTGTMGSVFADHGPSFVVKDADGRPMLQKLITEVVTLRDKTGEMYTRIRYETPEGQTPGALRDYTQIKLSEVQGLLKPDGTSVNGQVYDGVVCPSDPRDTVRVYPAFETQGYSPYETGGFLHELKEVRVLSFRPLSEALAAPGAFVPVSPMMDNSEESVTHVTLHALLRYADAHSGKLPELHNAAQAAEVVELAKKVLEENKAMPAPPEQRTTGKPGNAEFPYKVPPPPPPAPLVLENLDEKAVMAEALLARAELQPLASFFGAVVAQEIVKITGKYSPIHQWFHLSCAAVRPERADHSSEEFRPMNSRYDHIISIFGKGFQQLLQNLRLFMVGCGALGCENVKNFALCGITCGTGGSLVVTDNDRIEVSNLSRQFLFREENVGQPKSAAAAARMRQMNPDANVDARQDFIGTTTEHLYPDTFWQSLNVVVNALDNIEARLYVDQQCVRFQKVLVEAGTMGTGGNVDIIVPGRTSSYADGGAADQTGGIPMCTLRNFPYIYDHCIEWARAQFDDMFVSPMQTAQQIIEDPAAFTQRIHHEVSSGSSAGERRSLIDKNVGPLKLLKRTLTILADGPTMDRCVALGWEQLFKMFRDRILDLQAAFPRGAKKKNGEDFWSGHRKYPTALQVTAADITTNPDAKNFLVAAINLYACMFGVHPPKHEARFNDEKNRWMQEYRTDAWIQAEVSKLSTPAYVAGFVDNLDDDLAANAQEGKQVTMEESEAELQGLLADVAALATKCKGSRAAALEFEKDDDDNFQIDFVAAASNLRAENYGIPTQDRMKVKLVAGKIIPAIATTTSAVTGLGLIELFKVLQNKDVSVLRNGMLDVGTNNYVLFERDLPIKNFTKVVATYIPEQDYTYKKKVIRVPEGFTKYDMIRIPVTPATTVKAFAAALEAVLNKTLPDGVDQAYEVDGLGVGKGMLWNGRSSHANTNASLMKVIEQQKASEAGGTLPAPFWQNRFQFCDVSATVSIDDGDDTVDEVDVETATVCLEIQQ

[3] = biological target: Sialic acid-binding Ig-like lectin 9 (Homo sapiens) (UniProt Q9Y336); assay: Hs-Siglec9 ALPHAscreen SOP 20170721; details: 10 µM
Sialic acid-binding Ig-like lectin 9 (Homo sapiens), sequence (Q9Y336 whole entry): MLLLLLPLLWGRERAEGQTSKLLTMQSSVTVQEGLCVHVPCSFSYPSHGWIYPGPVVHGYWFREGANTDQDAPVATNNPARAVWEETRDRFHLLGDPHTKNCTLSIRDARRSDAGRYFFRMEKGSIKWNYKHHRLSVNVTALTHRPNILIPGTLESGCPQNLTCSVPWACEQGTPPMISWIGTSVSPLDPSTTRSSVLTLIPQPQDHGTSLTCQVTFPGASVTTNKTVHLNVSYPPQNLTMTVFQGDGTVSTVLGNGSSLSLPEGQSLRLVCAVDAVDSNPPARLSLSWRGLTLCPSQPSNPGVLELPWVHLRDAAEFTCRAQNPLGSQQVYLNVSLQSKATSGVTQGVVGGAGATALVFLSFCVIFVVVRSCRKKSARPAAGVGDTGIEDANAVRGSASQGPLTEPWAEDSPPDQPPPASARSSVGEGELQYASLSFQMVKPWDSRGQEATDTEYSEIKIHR

Trypanosoma cruzi = assay: Trypanosoma cruzi phosphomannomutase and mannose-1-phosphate guanylyltransferase assay; format: functional; details: 10 µM
[4] = biological target: T2, Arginase-2, mitochondrial (Homo sapiens) (UniProt P78540); assay: in vitro enzyme assay to detect the production of urea directly proportional to the activity of Arginase II; format: functional; details: 33.3 µM; also: in the data most compounds retested in dose-response had high values
T2 sequence (whole entry): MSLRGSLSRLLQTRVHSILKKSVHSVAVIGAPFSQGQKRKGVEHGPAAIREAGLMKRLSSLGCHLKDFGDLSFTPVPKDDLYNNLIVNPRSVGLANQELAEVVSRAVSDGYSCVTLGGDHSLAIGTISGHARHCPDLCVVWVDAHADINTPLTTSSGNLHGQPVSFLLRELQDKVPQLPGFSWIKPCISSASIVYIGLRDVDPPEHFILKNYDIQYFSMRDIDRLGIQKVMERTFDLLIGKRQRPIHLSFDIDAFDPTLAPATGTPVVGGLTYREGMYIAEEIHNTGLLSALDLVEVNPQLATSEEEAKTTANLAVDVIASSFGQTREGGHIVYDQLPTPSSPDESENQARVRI

[5] = biological target: T3, Proteasome subunit beta (Trypanosoma cruzi) (UniProt O96673); assay: Trypanosoma cruzi proteasome chymotrypsin-like activity (TcProtChymo) assay.; also: in the data most compounds retested in dose-response had high values; format: functional; details: 9.37 µM
T3 sequence (whole entry): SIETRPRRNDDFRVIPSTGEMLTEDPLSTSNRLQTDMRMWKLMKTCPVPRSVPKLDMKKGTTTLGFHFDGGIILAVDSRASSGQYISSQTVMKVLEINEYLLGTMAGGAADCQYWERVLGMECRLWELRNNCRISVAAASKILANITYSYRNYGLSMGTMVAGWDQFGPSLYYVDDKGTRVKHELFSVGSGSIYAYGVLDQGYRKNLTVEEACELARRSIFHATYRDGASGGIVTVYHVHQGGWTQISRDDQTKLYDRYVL

Homo sapiens = organism: Homo sapiens; assay: To identify inhibition of the IFN signalling (Jak-Stat) pathway via expression of an eGFP reporter gene under the control of an IFN-stimulated response element (ISRE) containing MxA promoter.; format: functional; details: 30 µM
[6] = biological target: T4, Tyrosyl-tRNA synthetase, putative (Trypanosoma cruzi (strain CL Brener)) (UniProt Q4DSP6); assay: Trypanosoma cruzi tyrosyl tRNA synthetase (TcYRS) _High Tyrosine SOP; format: functional; details: 30 µM; also: in the data most compounds retested in dose-response had high values
T4 sequence (whole entry): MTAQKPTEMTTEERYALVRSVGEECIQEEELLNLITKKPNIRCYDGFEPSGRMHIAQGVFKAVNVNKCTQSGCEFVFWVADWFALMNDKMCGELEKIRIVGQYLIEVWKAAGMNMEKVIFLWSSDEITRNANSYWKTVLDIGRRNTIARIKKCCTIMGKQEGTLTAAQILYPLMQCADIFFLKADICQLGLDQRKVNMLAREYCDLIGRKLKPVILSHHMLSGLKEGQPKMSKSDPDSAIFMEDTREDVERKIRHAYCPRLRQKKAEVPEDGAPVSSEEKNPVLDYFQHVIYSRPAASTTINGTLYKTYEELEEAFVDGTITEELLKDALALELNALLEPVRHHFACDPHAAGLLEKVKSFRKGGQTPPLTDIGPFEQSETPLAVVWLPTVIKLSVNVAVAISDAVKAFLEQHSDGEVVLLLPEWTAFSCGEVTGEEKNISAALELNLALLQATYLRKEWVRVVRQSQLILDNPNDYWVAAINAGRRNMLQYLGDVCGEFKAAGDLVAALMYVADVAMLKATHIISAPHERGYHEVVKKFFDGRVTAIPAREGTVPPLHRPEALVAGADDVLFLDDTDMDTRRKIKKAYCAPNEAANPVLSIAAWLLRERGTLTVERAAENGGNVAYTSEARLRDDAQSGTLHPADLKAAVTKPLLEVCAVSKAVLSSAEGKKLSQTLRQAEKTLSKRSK

[7] = biological target: T4, Tyrosyl-tRNA synthetase, putative (Trypanosoma cruzi (strain CL Brener)); assay: Trypanosoma cruzi tyrosyl tRNA synthetase (TcYRS) SOP; format: functional; details: 30 µM
[8] = biological target: Chromo domain-containing protein 1 (Saccharomyces cerevisiae (strain ATCC 204508 / S288c) (Baker's yeast)) (UniProt P32657); assay: ScCHD-1 Enzyme Inhibition Assay; format: functional; details: 30 µM; also: in the data most compounds retested in dose-response had high values
Chromo domain-containing protein 1 (Saccharomyces cerevisiae (strain ATCC 204508 / S288c) (Baker's yeast)), sequence (P32657 whole entry, the tested form may be a part): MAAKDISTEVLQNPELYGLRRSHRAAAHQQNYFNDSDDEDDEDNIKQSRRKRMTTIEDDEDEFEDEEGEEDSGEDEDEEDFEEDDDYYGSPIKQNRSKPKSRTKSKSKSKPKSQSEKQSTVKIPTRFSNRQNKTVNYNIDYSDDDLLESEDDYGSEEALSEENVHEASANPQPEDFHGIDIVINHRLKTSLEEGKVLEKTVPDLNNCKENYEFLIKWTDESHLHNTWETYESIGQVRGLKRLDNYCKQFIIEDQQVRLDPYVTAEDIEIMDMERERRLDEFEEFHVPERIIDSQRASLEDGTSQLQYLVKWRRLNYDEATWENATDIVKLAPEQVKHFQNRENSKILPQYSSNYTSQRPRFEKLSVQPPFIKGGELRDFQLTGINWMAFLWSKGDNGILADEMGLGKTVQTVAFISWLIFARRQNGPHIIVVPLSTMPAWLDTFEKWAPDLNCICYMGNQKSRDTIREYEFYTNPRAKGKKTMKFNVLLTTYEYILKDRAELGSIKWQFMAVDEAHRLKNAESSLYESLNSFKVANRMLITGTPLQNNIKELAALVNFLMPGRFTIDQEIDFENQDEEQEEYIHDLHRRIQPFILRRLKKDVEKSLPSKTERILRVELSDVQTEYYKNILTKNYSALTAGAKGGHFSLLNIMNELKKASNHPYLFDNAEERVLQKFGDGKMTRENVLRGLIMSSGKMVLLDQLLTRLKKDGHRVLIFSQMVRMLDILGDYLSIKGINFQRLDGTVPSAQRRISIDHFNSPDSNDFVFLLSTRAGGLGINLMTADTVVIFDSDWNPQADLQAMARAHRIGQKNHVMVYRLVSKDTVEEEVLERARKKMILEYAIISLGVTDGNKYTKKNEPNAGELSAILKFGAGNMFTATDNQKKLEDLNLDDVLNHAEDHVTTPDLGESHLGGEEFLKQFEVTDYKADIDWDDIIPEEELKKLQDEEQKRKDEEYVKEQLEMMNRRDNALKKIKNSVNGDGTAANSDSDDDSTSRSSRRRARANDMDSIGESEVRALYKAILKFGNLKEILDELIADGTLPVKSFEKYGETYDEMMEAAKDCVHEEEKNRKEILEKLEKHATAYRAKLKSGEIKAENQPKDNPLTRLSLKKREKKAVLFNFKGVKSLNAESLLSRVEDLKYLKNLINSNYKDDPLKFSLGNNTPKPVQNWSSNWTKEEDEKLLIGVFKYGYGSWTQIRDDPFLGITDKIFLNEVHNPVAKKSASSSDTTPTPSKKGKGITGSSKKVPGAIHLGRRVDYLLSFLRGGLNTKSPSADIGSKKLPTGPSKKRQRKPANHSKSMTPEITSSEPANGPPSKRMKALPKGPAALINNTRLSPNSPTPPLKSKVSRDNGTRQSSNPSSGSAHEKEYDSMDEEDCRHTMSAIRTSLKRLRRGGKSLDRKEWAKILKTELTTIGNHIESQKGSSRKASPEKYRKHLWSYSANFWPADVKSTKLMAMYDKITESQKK

Protein translocase subunit SecA (Escherichia coli (strain K12)), sequence (P10408 whole entry): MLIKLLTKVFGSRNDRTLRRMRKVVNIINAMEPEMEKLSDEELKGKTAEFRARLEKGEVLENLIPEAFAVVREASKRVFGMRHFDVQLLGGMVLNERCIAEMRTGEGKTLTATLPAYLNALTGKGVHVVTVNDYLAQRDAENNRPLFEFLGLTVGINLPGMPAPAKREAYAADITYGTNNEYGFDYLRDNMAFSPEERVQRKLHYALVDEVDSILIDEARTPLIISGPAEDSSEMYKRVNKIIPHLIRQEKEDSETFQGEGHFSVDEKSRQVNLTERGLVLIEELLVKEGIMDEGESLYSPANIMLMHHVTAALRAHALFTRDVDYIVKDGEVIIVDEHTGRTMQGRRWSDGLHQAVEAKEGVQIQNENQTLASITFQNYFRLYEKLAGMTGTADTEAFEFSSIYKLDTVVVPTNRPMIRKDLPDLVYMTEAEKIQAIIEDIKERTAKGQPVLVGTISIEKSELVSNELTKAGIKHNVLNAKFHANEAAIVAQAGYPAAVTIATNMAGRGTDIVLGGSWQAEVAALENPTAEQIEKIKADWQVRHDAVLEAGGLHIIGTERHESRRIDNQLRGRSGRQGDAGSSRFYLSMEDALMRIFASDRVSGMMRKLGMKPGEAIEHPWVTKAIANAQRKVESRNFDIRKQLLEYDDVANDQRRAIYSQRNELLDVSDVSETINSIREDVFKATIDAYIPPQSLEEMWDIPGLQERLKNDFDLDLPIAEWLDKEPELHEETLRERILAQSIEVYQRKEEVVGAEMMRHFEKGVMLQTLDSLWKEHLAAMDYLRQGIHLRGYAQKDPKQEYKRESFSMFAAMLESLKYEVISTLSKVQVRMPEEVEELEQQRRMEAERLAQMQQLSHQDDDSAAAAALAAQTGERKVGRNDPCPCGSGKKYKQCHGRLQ

| SMILES | Percent Effect [1] [%] | Percent Effect [2] [%] | Percent Effect [3] [%] | Percent Effect (Trypanosoma cruzi) [%] | Percent Effect [4] [%] | Percent Effect [5] [%] | Percent Effect (Homo sapiens) [%] | Percent Effect [6] [%] | Percent Effect [7] [%] | Percent Effect [8] [%] |
| --- | --- | --- | --- | --- | --- | --- | --- | --- | --- | --- |
| COc1ccc(C[C@H]2CN(C(=O)c3ccncc3)CC[C@@H]2OC)cc1 | -3.87 | 11.7 | 0.155 | -6.57 | -11.4 | 6.61 | 11.4 | -2.9 | -2.5 | -10.3 |
| CC(=O)NC1CCCN(C(=O)NCc2cccnc2-n2cccn2)C1 (stereo not given) | -4.23 | 10.7 | -0.777 | -6.22 | 6.21 | 11.4 | 14.4 | 5.79 | 7.69 | -8.06 |
| CN(C)S(=O)(=O)N1CCCC(c2cccc(Cc3ccccc3)n2)C1 (stereo not given) | -0.482 | 6.67 | -7.39 | -6.31 | -5.31 | 14.4 | 58.5 | -5.29 | 0 | -8.36 |
| CN(Cc1nnc(C2CC2)o1)C1CCN(CCCc2cnn(C)c2)C1 (stereo not given) | -0.864 | 10.7 | -3.87 | -2.61 | -2.22 | 22.1 | 18.5 | 11.1 | 15.4 | -5.79 |
| CCS(=O)(=O)N(C)CC(=O)Nc1ccc(Br)cn1 | -6.17 | 26.7 | 0.132 | -0.402 | -0.444 | 18.2 | 13.7 | 1.58 | 12.8 | -8.92 |
| O=C(Nc1cccc2c1CCCC2)C1CCCN1c1nccs1 (stereo not given) | -1.27 | 5.13 | 1.32 | -0.845 | 4.51 | 5.55 | -6.07 | 8.13 | 20.5 | 13.6 |
| O=C(NC[C@]1(O)CN(Cc2ccccc2F)C[C@H]1O)c1ccccn1 | -1.11 | 12 | -1.14 | -2.37 | 1.33 | 10.5 | 6.15 | 4.23 | 15 | -24.1 |
| Cc1ccc(SCC2CNc3nc4ccccc4c(=O)n32)c(C)c1 (stereo not given) | 0.606 | 22.1 | 23.4 | 0.375 | 5.94 | 12.4 | 29.8 | 6.76 | -2.5 | -2.7 |
| Cn1cc(CN2CCCC23CCN(C(=O)c2cccn2C)CC3)cn1 | -1.03 | -6.49 | -3.73 | -0.876 | -2.43 | -0.441 | -15.7 | -0.526 | 0 | -0.154 |
| Cc1cccc(-c2noc(CN3CCCC3Cn3cccn3)n2)c1 (stereo not given) | -4.47 | -13.3 | 4.15 | 2.81 | -0.887 | 9.07 | 35.3 | 1.58 | 2.56 | -6.03 |
